Out of some 67,000 compounds screened, fewer than 10 were called active. A selection follows. Unmarked numbers belong to inactive results. Calls follow the shape of the dose curve; as a rule, active = well fitted activation curve with a large enough effect (not every such curve was filed as active); inconclusive = small, poorly fitted or top-dose-only effect, or another doubt; inactive = no such curve, though single readings can be large or run the other way.

The assay is described as follows: Ubiquitin-GFP Assay. The following applies: Ubiquitin-GFP reporter cells, proteasome inhibition, GFP fluorescence, untreated = 0%, 10 µM MG-132 = 100%; series mostly up to 45.9 µM; activation (GFP accumulation): at the top concentration. The source says:
NIH Chemical Genomics Center [NCGC]
NIH Molecular Libraries Screening Centers Network [MLSCN]
The ubiquitin-proteasome pathway is present within all eukaryotic cells and plays roles in normal cellular functions and disease-related dysfunction. Proteins are tagged with a poly-ubiquitin chain that targets them for the proteasome, a multimeric protease, that degrades the protein into peptides and free ubiquitin. The proteasome has a key role in regulating cell cycle and growth and is known to control the levels of cyclins and CDK inhibitors as well as tumor suppressor proteins. Additionally, the activation of NF- B is controlled by ubiquitin-labeling and degradation of the inhibitory protein I B . […] With this in mind, proteasome inhibitors such as MG-132 and PS-341 have been used to inhibit tumor cell growth.
A cellular assay for ubiquitin-proteasome function was used to find chemical probes of this pathway. The assay used an ubiquitin-GFP construct expressed in U2OS cells (BioImage). Under basal conditions little GFP can be detected as it is degraded by the proteasome. However, treatment of the cells with a proteasome inhibitor such as MG-132 results in a rise in GFP levels that can be detected in as little as four hours. We used the Acumen-Explorer laser plate cytometer having a 488 nm laser as an excitation light source to detect the GFP. Compounds were screened in 1536-well plates using qHTS with a concentration-titration series range that varied from 46 uM to 2.9 nM.
NCGC Assay Protocol Summary:
Cells (U20S ps 2042) expressing ubiquitin (G76V-GFP) were maintained in DMEM with Glutamax-1 and high glucose, 10% FBS, 1% (v/v) penicillin-streptomycin, 0.5 mg/mL Geneticin (G418). The cells were seeded in 1536-well plates using a solenoid-based dispenser at 700 cells/5ul in DMEM medium with Glutamax-1 and high glucose containing 0.5% FBS, w/o phenol red, 25 mM HEPES. The plates were incubated at 37 °C/5% CO2 overnight. Then 23 nl of MG-132 in DMSO was added to the control wells at a final concentration of 10 uM. Next, 23 nL of library compounds in DMSO were added to the sample wells. The plates were incubated for 4 hrs at 37 °C/5% CO2. Following this incubation the plates were read on the Acumen using a cell object definition of 15 to 100 um in width and depth and a window of Total Intensity of between 77,200 and 2,720,000 FLU to enumerate GFP-expressing cells.
The %Activity was determined from the basal and MG-132 treated control wells. %Activity was determined by normalizing to the difference in signal between basal cells (0% Activity) and cells incubated with 10 uM of the proteasome inhibitor MG-132 (100% Activity). Concentration-response curves were fitted to the signals arising from the GFP fluorescence.
Assay Protocol Summary Table
Sequence Parameter Value Description
2. Time O/N 37C incubation
4. Compound 23 nL Libraries (46 uM to 2.9 nM)
5. Time 4 hr 37C incubation
6. Detector Acumen Total Intensity, GFP fluorescence (488 ex/515 em)
Keywords: NIH Roadmap, MLSCN, MLI, MLSMR, BioImage, proteasome, ubiquitin-GFP, qHTS, NCGC
In the case of `Cc1cc(=O)n2nc(N3CCCC(C(=O)N4CCN(C)CC4)C3)sc2n1` (stereo unspecified), the “activation (GFP accumulation)” value is -0.855%.

Consider `CN(C)C(=O)/N=N\C(=O)N(C)C`, for which the “activation (GFP accumulation)” value is 0.779%.

On to `CCCC(CCC(=O)OC)(C(=O)OCC)c1csc(N)n1` (stereo unspecified), for which the “activation (GFP accumulation)” value was -4.11%.

On to `O=C(CSC1=NCCS1)Nc1nc(-c2ccccc2)cs1`, for which the “activation (GFP accumulation)” value was -15.6%.

With `COc1ccc(OC)c(C(=O)CSc2nnc(-c3cccs3)o2)c1`, the “activation (GFP accumulation)” value was 0%.

For `Cc1ccc2cccc(O)c2[n+]1[O-]`, the “activation (GFP accumulation)” value is -6.52%.

Turning to `COc1ccc(OC)c(NC(=O)CSc2nc3cccnc3n2C)c1`, the “activation (GFP accumulation)” value is -1.06%.

As for `CCCCC(=O)Nc1ccc(C(=O)NCCCn2ccnc2)cc1`, the “activation (GFP accumulation)” value was -2.04%.

Turning to `CN1[C@H]2CC(OC(=O)[C@@H](CO)c3ccccc3)C[C@H]1[C@H]1O[C@H]12` (stereo partly specified), the “activation (GFP accumulation)” value is 0.807% [at 20.5 µM].

Take `Nc1ccc2c3c(cccc13)C(=O)NC2=O`: the “activation (GFP accumulation)” value was -1.64%.

On to `Cc1ccc(Cn2ccc(NC(=O)C3C4CCC(C4)C3C(=O)O)n2)cc1` (stereo unspecified), for which the “activation (GFP accumulation)” value is 13.5%.

As to `Cc1cccc(N2CCN(Cc3c(C)n(C)n(-c4ccccc4)c3=O)CC2)c1C`, the activation (GFP accumulation) is -18.2% [at 9.17 µM].

As to `Cc1onc(-c2ccccc2Cl)c1C(=O)NCCn1ccc2ccccc21`, the “activation (GFP accumulation)” value was 16%.

In the case of `CCOC(=O)c1cc(-c2ccc(Cl)s2)nc2c1c(C)nn2C`, the “activation (GFP accumulation)” value is -2.17%.

Regarding `COc1nc(NCc2ccc(Cl)cc2)nc(OC)n1`, the activation (GFP accumulation) was -9.93% [at 9.17 µM].

For `COc1ccc(-c2cc(C(F)(F)F)nc(SCCC(=O)NCc3ccco3)n2)cc1`, the “activation (GFP accumulation)” value is -4.87%.

In the case of `COC(=O)C(C)Sc1ccc2nnc(-c3cccc(F)c3)n2n1` (stereo unspecified), the “activation (GFP accumulation)” value was 11.7%.

In the case of `CCNc1ncc2nc(CCc3ccccc3)c(=O)n(-c3ccc(OC)cc3)c2n1`, the “activation (GFP accumulation)” value was -0.0408%.

Turning to `Cc1nnc(C)n1/N=C/c1ccc(C(C)C)cc1`, the “activation (GFP accumulation)” value was 1.85%.

As to `O=C(CN1CCN(C2CCCCC2)CC1)Nc1ccccc1N1CCCCC1`, the “activation (GFP accumulation)” value is -0.833%.

For the molecule `CS(=O)(=O)N1CCC2(CCN(c3ccncc3)CC2)CC1`, the “activation (GFP accumulation)” value is -4.81%.

Regarding `COc1ccccc1NC(=O)CSc1nnc(Cc2cccn2C)n1-c1ccc(F)cc1`, the “activation (GFP accumulation)” value was 6.14%.

With `CNC(=O)CN1C(=O)c2ccccc2S1(=O)=O`, the “activation (GFP accumulation)” value is 12.9%.

For `Oc1c(CN2CCOCC2)ccc(CN2CCOCC2)c1O`, the activation (GFP accumulation) was -4.99% [at 9.17 µM].

Consider `Cc1cc(C)c2nc3c(c([C@H](O)[C@@H]4CCCCN4)c2c1)CC/C3=C/c1ccc(Cl)cc1`, for which the activation (GFP accumulation) is 1.75% [at 9.17 µM].

`O=C(Nc1c[nH]c(=O)[nH]c1=O)Oc1ccccc1`: the activation (GFP accumulation) is 7.84% [at 9.17 µM].

Take `CC(=O)Nc1nc(C)c(Cc2ccccc2)c(=O)[nH]1`: the “activation (GFP accumulation)” value was -8.77%.

As for `O=C(NC(c1ccccc1)c1ccccc1)N1CCN(CCO)CC1`, the “activation (GFP accumulation)” value was -0.276%.

For `O=C(c1cnccn1)N1CCC2(CCN(Cc3cc(C(F)(F)F)cc(C(F)(F)F)c3)CC2)CC1`, the “activation (GFP accumulation)” value was -15.1%.

Take `CC1(C)NC(=O)N(CCOc2cccc(Oc3ccccc3)c2)C1=O`: the “activation (GFP accumulation)” value was 15%.

For `Cc1ccccc1NC(=O)c1cnn(-c2ccccc2)c1NC(=O)c1ccco1`, the “activation (GFP accumulation)” value was -3.93%.

Take `c1ccc(CSCCc2ccncc2)cc1`: the activation (GFP accumulation) was 0.403% [at 9.17 µM].

As for `CCOC(=O)c1cc2cc(C)ccc2[nH]1`, the “activation (GFP accumulation)” value was 2.14%.

On to `Cn1c(=O)cc(OCCCC(=O)N2CCN(c3ccccn3)CC2)c2ccccc21`, for which the “activation (GFP accumulation)” value is 15.3%.

As for `COc1ccccc1-n1c(CNC(=O)c2ccccc2)nnc1SCC(=O)Nc1nnc(C)s1`, the “activation (GFP accumulation)” value is -3.39%.

Take `COc1ccccc1-c1nc(NCCNC(C)=O)c2ccccc2n1`: the “activation (GFP accumulation)” value is 2.52%.

With `CCc1ccc(-c2nnn(Cc3nc4ccccc4s3)n2)cc1`, the “activation (GFP accumulation)” value was -6.9%.

For the molecule `CC(=O)OCC(=O)[C@@]1(O)CC[C@@H]2[C@H]3CCC4=CC(=O)C=C[C@]4(C)[C@]3(F)[C@@H](O)C[C@@]21C`, the “activation (GFP accumulation)” value is 14% [at 20.5 µM].

`CCC(=O)N1c2ccc(S(=O)(=O)CCC(=O)N3CCN(c4ccccc4)CC3)cc2CC1C` (stereo unspecified): the “activation (GFP accumulation)” value was 2.7%.

As to `CN(C)c1nc2n(c(=O)n1)CCO2`, the “activation (GFP accumulation)” value was -3.46%.

Take `c1ccc(CCN2CCN=C2Cc2ccccc2)cc1`: the activation (GFP accumulation) was -3.08% [at 9.17 µM].

Turning to `COc1ccccc1N1CCN(C(=O)c2cc(-c3ccc(Cl)c(Cl)c3)on2)CC1`, the “activation (GFP accumulation)” value was -2.38%.

As for `Cc1nc(NC(=O)CCC(=O)O)sc1C(=O)N(C)C`, the “activation (GFP accumulation)” value was 2.7%.

Turning to `CN1CCN(CCCNC(=O)c2cc3c(=O)oc4ccccc4c3s2)CC1`, the “activation (GFP accumulation)” value was -2.5%.

On to `COc1ccc(CC(=O)Nc2nc3n(n2)C(c2ccccc2)CC(=O)N3)cc1OC` (stereo unspecified), for which the “activation (GFP accumulation)” value is 4.29%.

On to `COc1c(C)c2c(c(O)c1C/C=C(\C)CCC(=O)O)C(=O)OC2`, for which the activation (GFP accumulation) entry is “inactive”.

Values taken from PubChem BioAssay AID526 (National Center for Advancing Translational Sciences (NCATS), 2006).
